Data on 23 targets can be found in the supplement of paper PMC10849652.

Targets with a hit are over-represented here; the source holds about 7,900 in all. About 0.6% of all pairs of compound and target were hits.

Chain of UniProt O75822 (O75822 whole entry, looked up): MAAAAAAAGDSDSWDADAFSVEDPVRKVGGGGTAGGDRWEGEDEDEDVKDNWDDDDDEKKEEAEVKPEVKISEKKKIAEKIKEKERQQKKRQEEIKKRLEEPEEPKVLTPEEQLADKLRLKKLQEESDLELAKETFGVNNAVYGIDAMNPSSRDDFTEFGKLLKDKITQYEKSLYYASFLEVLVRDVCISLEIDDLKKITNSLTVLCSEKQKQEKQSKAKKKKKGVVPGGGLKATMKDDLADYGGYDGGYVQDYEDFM
Chain of UniProt Q8IYI6 (Q8IYI6 whole entry, looked up): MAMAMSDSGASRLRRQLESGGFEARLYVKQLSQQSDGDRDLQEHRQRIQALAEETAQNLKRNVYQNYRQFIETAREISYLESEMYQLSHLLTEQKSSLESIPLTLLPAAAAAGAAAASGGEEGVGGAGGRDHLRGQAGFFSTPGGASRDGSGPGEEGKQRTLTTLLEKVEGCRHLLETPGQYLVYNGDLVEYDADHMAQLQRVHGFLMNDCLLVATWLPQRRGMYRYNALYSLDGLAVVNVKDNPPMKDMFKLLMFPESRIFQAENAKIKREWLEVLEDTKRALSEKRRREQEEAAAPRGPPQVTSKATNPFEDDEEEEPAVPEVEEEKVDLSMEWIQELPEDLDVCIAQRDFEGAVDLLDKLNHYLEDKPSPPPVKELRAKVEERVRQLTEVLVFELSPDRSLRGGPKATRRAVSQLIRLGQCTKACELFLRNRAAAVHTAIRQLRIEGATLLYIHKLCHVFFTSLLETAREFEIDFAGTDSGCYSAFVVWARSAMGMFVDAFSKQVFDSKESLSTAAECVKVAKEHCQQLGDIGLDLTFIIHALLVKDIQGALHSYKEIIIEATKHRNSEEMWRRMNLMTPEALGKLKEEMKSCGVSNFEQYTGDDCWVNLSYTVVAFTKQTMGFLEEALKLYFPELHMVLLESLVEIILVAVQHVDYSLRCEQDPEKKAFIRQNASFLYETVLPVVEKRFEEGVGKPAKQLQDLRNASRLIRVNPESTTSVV
Chain of UniProt Q8N3D4 (Q8N3D4 whole entry, looked up): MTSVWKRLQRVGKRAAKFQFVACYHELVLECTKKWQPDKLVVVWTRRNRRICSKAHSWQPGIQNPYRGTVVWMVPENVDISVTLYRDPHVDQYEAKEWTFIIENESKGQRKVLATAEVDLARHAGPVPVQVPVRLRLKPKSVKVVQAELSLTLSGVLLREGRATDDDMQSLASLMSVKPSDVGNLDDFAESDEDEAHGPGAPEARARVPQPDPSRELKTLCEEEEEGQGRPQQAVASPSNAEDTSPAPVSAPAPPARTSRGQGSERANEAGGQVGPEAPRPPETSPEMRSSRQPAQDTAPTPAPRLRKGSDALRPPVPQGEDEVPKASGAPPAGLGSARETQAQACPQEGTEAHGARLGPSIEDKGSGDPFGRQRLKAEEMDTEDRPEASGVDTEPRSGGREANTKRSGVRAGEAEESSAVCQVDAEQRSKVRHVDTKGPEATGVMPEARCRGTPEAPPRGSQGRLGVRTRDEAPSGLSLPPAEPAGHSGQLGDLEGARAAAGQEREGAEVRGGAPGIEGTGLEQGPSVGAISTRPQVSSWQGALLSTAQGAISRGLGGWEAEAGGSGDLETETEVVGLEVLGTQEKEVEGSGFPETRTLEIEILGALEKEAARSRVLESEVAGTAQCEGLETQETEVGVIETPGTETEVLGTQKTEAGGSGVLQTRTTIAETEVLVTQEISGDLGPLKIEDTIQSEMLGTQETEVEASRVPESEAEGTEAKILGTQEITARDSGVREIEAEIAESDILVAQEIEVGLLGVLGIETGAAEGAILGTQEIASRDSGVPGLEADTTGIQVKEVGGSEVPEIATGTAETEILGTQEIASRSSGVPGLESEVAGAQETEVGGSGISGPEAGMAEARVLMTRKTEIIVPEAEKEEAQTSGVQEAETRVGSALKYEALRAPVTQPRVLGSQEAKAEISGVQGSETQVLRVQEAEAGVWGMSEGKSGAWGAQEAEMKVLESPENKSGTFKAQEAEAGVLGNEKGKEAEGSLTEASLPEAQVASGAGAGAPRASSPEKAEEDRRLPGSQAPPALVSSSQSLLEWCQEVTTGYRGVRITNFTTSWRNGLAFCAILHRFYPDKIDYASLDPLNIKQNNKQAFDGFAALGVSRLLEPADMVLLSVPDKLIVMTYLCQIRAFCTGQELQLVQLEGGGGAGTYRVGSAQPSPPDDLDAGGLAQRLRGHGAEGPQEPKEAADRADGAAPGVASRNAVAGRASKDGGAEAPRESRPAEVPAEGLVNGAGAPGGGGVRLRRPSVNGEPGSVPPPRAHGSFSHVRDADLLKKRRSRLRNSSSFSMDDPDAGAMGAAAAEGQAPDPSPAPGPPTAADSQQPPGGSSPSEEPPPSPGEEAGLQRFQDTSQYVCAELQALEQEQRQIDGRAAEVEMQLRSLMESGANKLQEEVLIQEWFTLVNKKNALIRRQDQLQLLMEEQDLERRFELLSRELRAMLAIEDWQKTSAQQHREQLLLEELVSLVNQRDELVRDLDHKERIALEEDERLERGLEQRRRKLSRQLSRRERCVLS
Chain of UniProt Q9NYP7 (Q9NYP7 whole entry, looked up): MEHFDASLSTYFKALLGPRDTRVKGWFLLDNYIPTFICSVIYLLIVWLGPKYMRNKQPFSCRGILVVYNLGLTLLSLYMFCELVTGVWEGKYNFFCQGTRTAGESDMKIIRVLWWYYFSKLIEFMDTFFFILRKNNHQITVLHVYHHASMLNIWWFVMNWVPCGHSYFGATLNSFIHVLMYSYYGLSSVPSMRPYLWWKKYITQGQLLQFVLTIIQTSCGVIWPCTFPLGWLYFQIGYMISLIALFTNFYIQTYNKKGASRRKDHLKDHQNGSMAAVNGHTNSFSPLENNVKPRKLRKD
Chain of UniProt Q86YN1 (Q86YN1 whole entry, looked up): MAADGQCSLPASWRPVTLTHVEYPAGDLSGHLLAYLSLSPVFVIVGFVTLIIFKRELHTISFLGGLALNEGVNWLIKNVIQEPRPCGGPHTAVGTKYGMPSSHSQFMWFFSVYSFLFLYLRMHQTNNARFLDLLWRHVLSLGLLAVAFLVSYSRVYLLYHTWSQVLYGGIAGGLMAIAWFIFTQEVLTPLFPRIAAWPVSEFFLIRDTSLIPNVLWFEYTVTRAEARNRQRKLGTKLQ
Chain of UniProt Q8TCE6 (Q8TCE6 whole entry, looked up): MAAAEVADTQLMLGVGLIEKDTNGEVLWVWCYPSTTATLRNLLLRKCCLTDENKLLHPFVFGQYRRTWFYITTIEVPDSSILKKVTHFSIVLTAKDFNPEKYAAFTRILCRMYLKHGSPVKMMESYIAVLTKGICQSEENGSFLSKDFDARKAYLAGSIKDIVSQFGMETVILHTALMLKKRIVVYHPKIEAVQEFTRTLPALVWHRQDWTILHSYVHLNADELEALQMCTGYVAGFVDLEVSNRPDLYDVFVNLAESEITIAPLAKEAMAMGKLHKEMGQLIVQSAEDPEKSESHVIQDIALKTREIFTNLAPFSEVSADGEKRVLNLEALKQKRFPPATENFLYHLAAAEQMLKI
Chain of UniProt Q8N5C7 (Q8N5C7 whole entry, looked up): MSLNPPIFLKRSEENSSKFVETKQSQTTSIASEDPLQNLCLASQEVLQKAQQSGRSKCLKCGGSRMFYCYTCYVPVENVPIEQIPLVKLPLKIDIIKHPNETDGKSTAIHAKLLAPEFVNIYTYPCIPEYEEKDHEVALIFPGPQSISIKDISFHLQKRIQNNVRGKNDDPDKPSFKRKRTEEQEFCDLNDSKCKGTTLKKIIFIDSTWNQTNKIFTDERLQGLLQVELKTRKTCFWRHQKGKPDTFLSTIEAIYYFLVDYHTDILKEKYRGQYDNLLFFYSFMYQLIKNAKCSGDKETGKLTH
Chain of UniProt O15121 (O15121 whole entry, looked up): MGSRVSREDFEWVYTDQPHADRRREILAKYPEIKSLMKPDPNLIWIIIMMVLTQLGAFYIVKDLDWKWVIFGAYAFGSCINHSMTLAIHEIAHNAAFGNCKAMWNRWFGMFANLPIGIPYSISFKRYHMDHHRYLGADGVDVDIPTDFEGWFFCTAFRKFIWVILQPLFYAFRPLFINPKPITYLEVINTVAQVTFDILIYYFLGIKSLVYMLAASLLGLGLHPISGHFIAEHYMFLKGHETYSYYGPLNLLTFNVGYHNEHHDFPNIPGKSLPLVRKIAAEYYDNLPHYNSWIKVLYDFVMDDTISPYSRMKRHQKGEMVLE
Chain of UniProt P98173 (P98173 whole entry, looked up): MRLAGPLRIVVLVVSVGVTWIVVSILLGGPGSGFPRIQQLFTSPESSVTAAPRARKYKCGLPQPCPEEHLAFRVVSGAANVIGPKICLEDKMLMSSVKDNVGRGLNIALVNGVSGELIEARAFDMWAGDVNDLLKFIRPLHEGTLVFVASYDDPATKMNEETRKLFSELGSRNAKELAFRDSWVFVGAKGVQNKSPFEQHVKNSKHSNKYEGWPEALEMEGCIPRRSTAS
Chain of UniProt Q13409 (Q13409 whole entry, looked up): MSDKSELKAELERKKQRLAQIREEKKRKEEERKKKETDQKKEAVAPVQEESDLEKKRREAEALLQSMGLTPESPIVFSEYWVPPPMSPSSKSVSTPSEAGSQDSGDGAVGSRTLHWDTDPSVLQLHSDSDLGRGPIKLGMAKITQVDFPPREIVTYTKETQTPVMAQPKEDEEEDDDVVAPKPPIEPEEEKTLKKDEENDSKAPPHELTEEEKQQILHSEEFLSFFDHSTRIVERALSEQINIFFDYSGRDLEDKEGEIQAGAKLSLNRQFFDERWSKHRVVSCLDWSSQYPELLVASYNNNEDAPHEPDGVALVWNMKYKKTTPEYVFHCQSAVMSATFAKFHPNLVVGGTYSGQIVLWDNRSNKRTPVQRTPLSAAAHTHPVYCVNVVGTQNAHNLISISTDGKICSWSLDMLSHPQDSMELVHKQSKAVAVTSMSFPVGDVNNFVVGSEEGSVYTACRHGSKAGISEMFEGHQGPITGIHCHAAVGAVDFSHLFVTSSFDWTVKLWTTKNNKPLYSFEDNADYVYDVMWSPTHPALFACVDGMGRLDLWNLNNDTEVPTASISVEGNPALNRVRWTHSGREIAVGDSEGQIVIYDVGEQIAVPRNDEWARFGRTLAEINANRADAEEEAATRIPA

Compound in this experiment: C1=CC2=C(C=CC(=C2)/C=C\3/C(=O)NC(=NCC4=CC=CS4)S3)N=C1
Nature of the experiment: log2 fold change, soluble protein after heating vs DMSO (PISA); higher = thermal stabilisation; K562 cells, 10 uM, 30 min; active = over 0.2 and 3.5 SD of the protein, either way, in both replicates (recomputed). Summed up:
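K562 cells (2×10^6 cells/mL) were treated with 10 μM compound for 30 min, and aliquots were heated for 3 min over 48°C-58°C. Pooled aliquots were extracted in PBS with 0.5% NP-40 at 4°C, and the supernatant after 21,000xg for 90 min was measured by TMTpro 16plex LC-MS/MS with channel sums equalised. Reported thermal stability, relative to control samples and from duplicates, is a log2 fold change.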
With EIF2AK3 (UniProt Q9NZJ5), the log2 fold change was 0.421 (inactive).

On to DCUN1D1 (UniProt Q96GG9), for which the log2 fold change is 0.015 (inactive).

As to EIF3J isoform 2 (UniProt O75822), the log2 fold change was 0.14 (inactive). With DCAF10 (UniProt Q5QP82) the figure was -0.038 (inactive).

DENND10 (UniProt Q8TCE6): the log2 fold change was -0.051 (inactive). With EIF2AK1 (UniProt Q9BQI3) the figure was -0.029 (inactive); with FAM3A (UniProt P98173), 0.059 (inactive); with ELOVL5 isoform 2 (UniProt Q9NYP7), 0.084 (inactive). With DEGS1 (UniProt O15121) the figure was 0.049 (inactive).

In the case of DHCR7 (UniProt Q9UBM7), the log2 fold change was 0.071 (inactive). Consider EIF4G3 isoform 3 (UniProt O43432), for which the log2 fold change was 0.041 (inactive). As for EIF3J (UniProt O75822), the figure is 0.012 (inactive); as for E2F4 (UniProt Q16254), 0.029 (inactive). With DOHH (UniProt Q9BU89) the figure was 0.083 (inactive); with ERLIN2 (UniProt O94905), -0.012 (inactive). As for DPYSL2 (UniProt Q16555), the figure is 0.074 (inactive); as for ELAC1 (UniProt Q9H777), 0.041 (inactive); as for EEF1A1 (UniProt P68104), -0.062 (inactive). For EHBP1L1 (UniProt Q8N3D4), the log2 fold change is 0.057 (inactive). Turning to EXOC8 (UniProt Q8IYI6), the log2 fold change is 0.05 (inactive). With DYNC1I2 isoform 2 (UniProt Q13409) the figure was -0.202 (inactive). Turning to DTWD1 (UniProt Q8N5C7), the log2 fold change is 0.018 (inactive).

Turning to DOLPP1 (UniProt Q86YN1), the log2 fold change is -0.165 (inactive).
